From PubChem
This is a sample that favours compounds with a hit; in the whole collection about 19% have one here.
HT1080 IDH1KD tx = qHTS for induction of synthetic lethality in tumor cells producing 2HG: qHTS for the HT-1080-IDH1KD cell line | HT-1080 IDH1 knockdown viability, ATP luminescence, 48 h | Potency, µM (top dose mostly 46.1 µM), inactives show top-dose activity, negative = toxicity, hits mostly cytotoxic | hit rate 2% among 360,000;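 further: 0% = DMSO wells and -100% = cell-free medium wells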
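IDH1KD HT-1080 cells, 750/well, RPMI + 5% FBS; compound pinned after 2 h settling; 48 h, 37 °C; CellTiter-Glo luminescence; % activity normalised to DMSO and no-cell wells; curves fitted, classed by r2 and efficacy.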
HT1080NT lethal = qHTS for induction of synthetic lethality in tumor cells producing 2HG: qHTS for the HT-1080-NT fibrosarcoma cell line. HT-1080-NT fibrosarcoma viability, CellTiter-Glo ATP luminescence, 48 h. Potency, µM (series often up to 46.1 µM), for the others: top-dose activity, negative = less viability, hits mostly cytotoxic. hit rate 1.6% among 360,000. AID 686970, 2013;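 further: NT is the 2HG producing partner of a matched IDH1 knockdown line; 0% = DMSO-treated cells and -100% = media-only wells without cells; nearly all actives have a fitted effect of over 55% in size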
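Compounds were tested in concentration-response format on HT-1080-NT cells for 48 hours at 37 degrees C. Cell viability came from CellTiter-Glo luminescence; curves were classified by r2, response magnitude and activity.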
DT40 TDP1 CPT = qHTS for Inhibitors of human tyrosyl-DNA phosphodiesterase 1 (TDP1): qHTS in cells in presence of CPT; hit rate 12% among 420,000; AID 686979, 2013; Potency, µM (titrated, usually from 46.2 µM), for the others: at the highest dose activity change, negative = growth inhibition, actives largely listed as inhibitors; chicken DT40 Tdp1-/-;hTDP1 cells + 20 nM CPT, ATP luminescence, 48 h; further: nearly all actives have a fitted effect of over 55% in size
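Chicken DT40 Tdp1-/- cells stably complemented with human TDP1 were seeded at 400 cells/well in medium containing 20 nM camptothecin, exposed to pin-transferred compounds, and grown at 37 °C for at least 48 hr. Viability was read as ATP luminescence.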
KB-3-1 cytotox = qHTS assay for MDR1-selective chemotherapeutics: Primary screen using the parental adenocarcinoma cell KB-3-1; KB-3-1 viability, CellTiter-Glo ATP luminescence, 72 h; Potency, µM (series often up to 46.1 µM), actives largely listed as cytotoxic; hit rate 1.4% among 400,000; AID 1347075, 2019; further: nearly all actives have a fitted effect of over 60% in size
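72 h, 37 °C compound treatment of KB-3-1 parental cells; CellTiter-Glo added, 10 min, luminescence read. Data corrected against DMSO-only plates and normalized before curve fitting.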
KB-V1 cytotox = qHTS assay for MDR1-selective chemotherapeutics: Primary screen using the drug-selected MDR subline cells KB-V1; KB-V1 MDR cells viability, CellTiter-Glo, 72 h; Potency, µM (series often up to 46.1 µM), hits mostly cytotoxic; hit rate 3.4% among 400,000; AID 1347076, 2019; further: nearly all actives have a fitted effect of over 60% in size
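KB-V1 MDR subline cells in DMEM (phenol-red free, 10% FBS) exposed to compounds in qHTS concentration series for 72 h at 37 degrees C. Viability read by CellTiter-Glo luminescence; concentration-effect curves fitted after normalization and correction.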
DT40 TDP1 no CPT = qHTS for Inhibitors of human tyrosyl-DNA phosphodiesterase 1 (TDP1): qHTS in cells in absence of CPT. DT40 Tdp1-/- hTDP1 cells, no CPT, ATP luminescence, 48 h. hit rate 15% among 420,000. Potency, µM (top dose mostly 46.2 µM), for inactives: at the highest dose activity change, negative = growth inhibition, hits mostly inhibitors; further: nearly all actives have a fitted effect of over 55% in size
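Camptothecin absent (DMSO only). Human TDP1-complemented DT40 knockout cells, 400 cells/well, 37 °C for minimum 48 hr; ATP measured via CellTiter-Glo, 30 min dark incubation, luminescence.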
* marks the source's active call; other numbers are inactive results; i = inactive; ? = inconclusive; . = not tested or not shown; ! = not active in a repeat; [ ] = remark or other dose. The call rests on the fitted dose curve; in most records, active means well fitted curve in the direction sought with a large enough effect; inconclusive means small, poorly fitted or top-dose-only effect, or another doubt; inactive means no such curve, though single readings can be large; an effect the other way counts as inactive or inconclusive. Unless noted, on the % scale 0 is the no-effect control and ±100 the full control effect; potency means the concentration at half of the fitted maximal effect.

SMILES | HT1080 IDH1KD tx | HT1080NT lethal | DT40 TDP1 CPT | KB-3-1 cytotox | KB-V1 cytotox | DT40 TDP1 no CPT
COc1cccc(/C=C/c2nc(C#N)c(NCCc3ccccc3)o2)c1 | . | . | ? | . | . | 15µM*
O=C(CSc1ccc(-c2ccco2)nn1)NCc1ccc(F)cc1 | -6% | -3% | -11% | i | i | -19%
CC(OC(=O)c1cn(-c2ccccc2)nc1-c1cccnc1)C(N)=O (stereo not drawn) | 5% | 0% | -6% | i | i | -13%
CCOc1ccccc1NC(=O)CSc1ccc2nnc(CCNS(=O)(=O)c3ccccc3)n2n1 | . | . | -23% | i | i | -21%
CCOc1ccccc1/C=C(/NC(=O)c1ccccc1)C(=O)NC(C)c1ccccc1 (stereo not drawn) | 2% | -1% | 23µM* | i | ? | ?
CCOC(=O)c1ccc(N2C(=O)c3n[nH]c(-c4ccco4)c3C2c2ccc(OCC)cc2)cc1 (stereo not drawn) | . | . | ? | . | . | 16µM*
CCC(=O)N1CCc2cc(S(=O)(=O)CCC(=O)N3CCN(c4cccc(C)c4)C(C)C3)ccc21 (stereo not drawn) | . | . | 12µM* | i | i | 4.6µM*
O=C(NC12CC3CC(CC(C3)C1)C2)c1ccc(-c2ccc(Cl)cc2)o1 | ? | -16% | 23µM* | ? | ? | 18µM*
Cc1nc2ccccn2c1C(=O)NNC(=S)Nc1ccccc1 | 15% | 0% | 5% | i | i | -7%
O=C(/C=C/c1cccc2ccccc12)c1ccncc1 | ? | ? | 21µM* | 2.9µM* | 2.6µM* | 15µM*
COc1ccc2[nH]c3c(c2c1)CCN1C(=O)N([C@@H](C)C(=O)NC2CCN(Cc4ccccc4)CC2)C(=O)[C@]31C | -17% | -5% | 16µM* | i | ? | 16µM*
COc1cccc2[nH]c(C(=O)NCC3CCCO3)cc12 (stereo not drawn) | -2% | -20% | -4% | ? | i | 31%
CCOc1cc(/C=N/NC(=O)c2nn(C)cc2Br)ccc1OCc1ccccc1 | 10% | -1% | 15µM* | i | 16µM* | 10µM*
COc1ccc(NC(=S)N=Nc2c(O)[nH]c3ccccc23)cc1 | -7% | -19% | 8.2µM* | ? | ? | 5.8µM*
CC(C)(C)NC(=O)C1c2ccccc2OCC(=O)N1Cc1ccco1 (stereo not drawn) | 20% | 21% | -14% | i | i | 16%
Cc1occc1C(=O)N/N=C/C(Br)=C\c1ccccc1 | -29% | -13% | 18µM* | i | i | 12µM*
COc1cccc(CNc2nc3ccc(NC(C)=O)cc3s2)c1 | 0% | 0% | -9% | i | i | -12%
Cc1ccc(-c2nc3c4ccccc4ccn3c2CC2CCCCC2)cc1 | -8% | -2% | ? | i | i | -29%
Cc1nc(C)c(C(=O)N2CCCC(C(=O)c3ccc4ccccc4c3)C2)s1 (stereo not drawn) | -3% | 10% | ? | i | i | 33µM*
CC(C)(C)c1ccc(C(=O)N/C(=C\c2cccs2)C(=O)N2CCOCC2)cc1 | -11% | -18% | -29% | i | ? | 21µM*
COC(C(=O)Nc1ccnn1C1CCN(Cc2nccs2)CC1)c1ccccc1 (stereo not drawn) | -7% | -5% | -6% | i | i | -11%
CCCCCCCCCCCCCCCCCC(=O)OC[C@@H](O)[C@H]1OC[C@H](O)[C@H]1O | . | . | -17% | . | . | -18%
O=C(CN1CCOCC1)N/N=C/c1c(O)ccc2ccccc12 | ? | ? | 7.3µM* | ? | i | 9.2µM*
Cc1ccc(Nc2nnc(SCC3CCCCO3)s2)cc1 (stereo not drawn) | 3% | 17% | -2% | i | ? | ?
CC(C)n1cc(CN2CCCC(CNS(=O)(=O)c3cccc4cccnc34)C2)cn1 (stereo not drawn) | 4% | 8% | -6% | i | i | 10%
SMILES | HT1080 IDH1KD tx | HT1080NT lethal | DT40 TDP1 CPT | KB-3-1 cytotox | KB-V1 cytotox | DT40 TDP1 no CPT
Cc1ccc(NC(=O)C(Cc2ccccc2)n2cccc2)cc1 (stereo not drawn) | -11% | -22% | ? | i | i | 23µM*
COC(=O)c1cc(NC(=O)CCc2c(C)nc3nc(C)nn3c2C)cc(C(=O)OC)c1 | . | . | 1% | i | i | -30%
COc1ccc(CN2CCC(n3nccc3NC(=O)C3CC3)CC2)c(Cl)c1OC | -6% | -2% | -8% | i | ? | -21%
O=C(COc1ccc(Cl)cc1)NNC(=O)CSc1nncs1 | 4% | 5% | -6% | i | i | -3%
CCOc1cc(/C=N/NC(=O)c2ccc(CN3CCOCC3)cc2)ccc1OC | -5% | 0% | 3% | i | i | -24%
O=C(Nc1ccccc1-c1nnc(SCc2ccc(Cl)cc2)o1)c1ccccc1 | -6% | -2% | ? | i | ? | ?
Cc1c(C(=O)N2CCC(C)CC2)c(S(=O)(=O)NCc2ccccc2)c(C)n1C | . | . | -1% | . | . | -9%
CCc1ccc(CNC(=O)c2cc(-c3ccc(Br)s3)nc3ccccc23)cc1 | . | . | ? | i | i | 18µM*
CCCOc1ccc(C(=O)CCNc2ccc(C)c(Cl)c2)cc1 | 9% | -1% | -23% | i | i | -15%
CCSC1=C(C#N)C(c2ccc(C)o2)CC(=O)N1 (stereo not drawn) | 13% | 4% | 7% | i | i | 1%
C/C=C\C=C\C(=O)Nc1cccc(C2=NOC3(C2)C[C@H](C(N)=O)N(C(=O)c2ccccc2C(=O)c2ccccc2)C3)c1 (stereo partly drawn) | -12% | -12% | ? | i | i | 16µM*
Cn1c(=O)n(Cc2ccccc2)c(=O)c2c1nc1n2CCN1c1ccccc1 | . | . | -12% | . | . | -16%
Cc1ccc(S(=O)(=O)N(C)C)cc1NC(=O)COc1ccccc1C(=O)Nc1ccccc1 | 2% | 1% | 13µM* | i | ? | 9.2µM*
COc1ccc2[nH]cc(C(=O)CN3CC(C)CC(C)C3)c2c1 (stereo not drawn) | -9% | -12% | 16% | i | i | -22%
CC[C@]1(O)C[C@H]2CN(CCc3c([nH]c4ccccc34)[C@@](C(=O)OC)(c3cc4c(cc3OC)N(C=O)[C@H]3[C@@](O)(C(=O)OC)[C@H](OC(C)=O)[C@]5(CC)C=CCN6CC[C@]43[C@@H]65)C2)C1 | . | . | 0.24µM* | 0.12µM* | i | 0.24µM*!
